Measured values published in PubChem BioAssay.
Active and inactive are the calls of the source. Cut-off read from the data, not from the text of the source: active = inhibition above about 30%; inactive = the rest.

System: transactivating tegument protein VP16 (Human herpesvirus 1), Gal4-VP16 luciferase reporter
Test: VP16 transactivation inhibitors, counter-screen for SRC3 inhibitor project, cell-based, luminescence, high throughput (AID 588794)
Conditions: mammalian cells, VP16-driven luciferase reporter luminescence; at 3.6 µM; active compounds read high

Structure (SMILES)	inhibition
NC(=S)Nc1cc(Cl)cc(Cl)c1	20.4% (inactive)
CCN(CC)S(=O)(=O)c1cccc(NC(=O)Nc2cccc(C(F)(F)F)c2)c1	18% (inactive)
Cc1ccc(S(=O)(=O)NCCC(=O)Nc2ccncc2)cc1C	-0.54% (inactive)
CCOC(=O)c1c(C)sc2c1N(C(=O)CCl)c1cc(Cl)ccc1S2	1.53% (inactive)
O=C(CCSc1ccc(Cl)cc1)N1CCN(c2ccc(O)cc2)CC1	28% (inactive)
CC(C)Nc1nc(Cl)nc(NNC(=O)C(C)Oc2ccccc2)n1 (stereo not given)	4.03% (inactive)
CC(C)(C)CNC(=O)[C@]1(C)CCC[C@@]2(C)C3CC[C@@]4(C)C[C@]3(CCC21)CC4=O (stereo not given in full)	17.9% (inactive)
C=CC[C@@H](CC(=O)N(CCO)Cc1ccccc1)C(=O)N[C@@H](C)COC(=O)[C@@H](CC=C)Cc1ccc(F)cc1	-1.92% (inactive)
CCCCn1c(/N=C/c2ccc(N(C)C)cc2)nc2ccccc21	-4% (inactive)
Cn1c(N)c(C(=O)COC(=O)C2CC(=O)N(Cc3ccccc3)C2)c(=O)n(C)c1=O (stereo not given)	-2.93% (inactive)
CCCCC(O)(CCCC)C(=O)NN(C(=O)OCC)c1ccccc1	14.8% (inactive)
Cn1nc(CC(=O)Nc2ccc3c(c2)OCCO3)c2ccccc2c1=O	34% (active)
Cc1ccc(S(=O)(=O)NCC(=O)N(c2ccccc2)C(C(=O)NCc2ccccc2)c2ccco2)cc1 (stereo not given)	4.99% (inactive)
O=C(c1ccccc1)N1CCN(Cc2c[nH]c3ccccc23)CC1	-3.11% (inactive)
CCOc1ccc(N2C(=O)C(CC(=O)Nc3ccccc3)N(Cc3ccccn3)C2=S)cc1 (stereo not given)	12.2% (inactive)
